Among all 17,000 compounds or so, about 260 (1.5%) were called active.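 How the source made its calls: active means spot fluorescence over background with P-value below 7% in all four replicate spots, showing protein binding; inactive means the rest.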 The sample as a whole holds a higher share of actives than the screen did.

The record followed here is PubChem BioAssay AID624141 (Broad Institute, 2012).

Chain of Myc proto-oncogene protein (Homo sapiens) (P01106 whole entry, looked up): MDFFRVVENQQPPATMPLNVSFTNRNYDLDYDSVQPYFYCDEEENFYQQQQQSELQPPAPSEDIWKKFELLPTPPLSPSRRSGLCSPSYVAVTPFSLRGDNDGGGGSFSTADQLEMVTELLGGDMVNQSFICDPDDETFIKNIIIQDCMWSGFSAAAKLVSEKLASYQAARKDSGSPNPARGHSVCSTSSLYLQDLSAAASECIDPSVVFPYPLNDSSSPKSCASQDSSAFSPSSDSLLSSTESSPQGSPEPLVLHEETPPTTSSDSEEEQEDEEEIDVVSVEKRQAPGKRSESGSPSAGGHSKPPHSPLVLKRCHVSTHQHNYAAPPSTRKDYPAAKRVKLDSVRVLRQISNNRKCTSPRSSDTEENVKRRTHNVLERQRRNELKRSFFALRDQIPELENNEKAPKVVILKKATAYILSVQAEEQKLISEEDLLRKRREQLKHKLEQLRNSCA

This test concerns the target Myc proto-oncogene protein (Homo sapiens) (UniProt P01106). Description: binders of human c-Myc, primary screen, biochemical, small molecule microarray, anti-His fluorescence (AID 624141). The settings on record: His-c-Myc binding.
Take `C[C@@H]1CN([C@@H](C)CO)C(=O)c2cccc(NC(=O)c3ccc(-c4nccs4)cc3)c2O[C@H]1CN(C)C(=O)Nc1ccccc1`: the result was inactive.

Turning to `Cc1ccc(Cn2ncc3c(N4CCN(CCOc5ccc(C)cc5)CC4)ncnc32)cc1`, the outcome was inactive.

With `CCOc1ccc(NC(=O)C2CC(=O)n3c(nc4ccccc43)N2)cc1` (centres undefined), the compound was classed as inactive.

Regarding `C[C@@H]1CCCCO[C@H](CN(C)C(=O)CCC(F)(F)F)[C@H](C)CN([C@H](C)CO)C(=O)c2cc(NS(C)(=O)=O)ccc2O1`, the outcome was inactive.

Regarding `C[C@@H]1CCCCO[C@@H](CN(C)C(=O)CCC(F)(F)F)[C@@H](C)CN([C@H](C)CO)C(=O)c2cc(NC(=O)CCC(F)(F)F)ccc2O1`, the result was inactive.

With `C=C(C(=O)O)C1CCC(CCC)OC1=O` (centres undefined), the call was inactive.

As for `COc1ccc(NC(=O)N(C)C[C@@H]2Oc3ccc(NS(C)(=O)=O)cc3C(=O)N([C@@H](C)CO)C[C@@H]2C)cc1`, the call was inactive.

As to `C[C@H](CO)N1C[C@H](C)[C@H](CN(C)S(=O)(=O)c2cn(C)cn2)Oc2ccc(N(C)C)cc2C1=O`, the compound was classed as inactive.

Take `C[C@H](CO)N1C[C@H](C)[C@H](CN(C)Cc2ccc(C(F)(F)F)cc2)Oc2c(NC(=O)C3CCOCC3)cccc2C1=O`: the compound was called inactive.

As to `O=C(C1=C[C@H](c2csc3ccccc23)C[C@H](OCc2ccc(CO)cc2)O1)N1CCCCC1`, the result was active.

As for `COc1cc(/C=C/C(=O)NCCc2ccc(O)cc2)ccc1O`, the compound was classed as inactive.

For `O=C1C(=O)N(CCn2c3ccccc3c3nc4ccccc4nc32)c2ccccc21`, the compound was called inactive.

Regarding `CN(C)c1nc(N)nc(CSc2ccccn2)n1`, the compound was called inactive.

Take `C[C@H]1CCCCO[C@@H](CN(C)C(=O)c2ccccc2)[C@@H](C)CN([C@@H](C)CO)C(=O)c2cc(NS(=O)(=O)c3ccccc3)ccc2O1`: the compound was classed as inactive.

Take `O=C1c2ccccc2[C@](Cc2ccccc2I)(C(=O)NCc2ccccc2)[C@H](c2ccc(CO)cc2)N1C1CCCCC1`: the compound was classed as inactive.

On to `COc1ccccc1N(CC(=O)N1CCCCC1)S(C)(=O)=O`, for which the compound was called inactive.

For `C/C=C1/[C@H](O[C@@H]2O[C@H](CO)[C@@H](O)[C@H](O)[C@H]2O)OC=C2C(=O)O[C@@H]3C[C@@H](C(C)CO)[C@H](COC(=O)C[C@H]21)[C@H]3C` (some centres undefined), the result was inactive.

In the case of `Cc1cc(C(=O)c2ccccc2)ccc1OC(=O)COc1ccccc1[N+](=O)[O-]`, the compound was called inactive.

For `COc1cc(O)c2c(=O)c(O[C@@H]3O[C@@H](CO)[C@H](O)[C@H]3O[C@@H]3O[C@@H](C)[C@H](O)[C@@H](O)[C@H]3O)c(-c3ccc(O)cc3)oc2c1`, the compound was classed as inactive.

For `C=CCOC(=O)[C@H]1[C@@H]2C(=O)O[C@@H](c3ccccc3)[C@@H](c3ccccc3)N2[C@@H](c2ccc(OCCOC(=O)[C@H]3C[C@H]4C(=O)NCC(=O)N4[C@H]3c3ccc(O)cc3)cc2)[C@]12C(=O)Nc1ccccc12`, the outcome was inactive.

On to `C[C@@H]1CCCCO[C@H](CN(C)Cc2ccncc2)[C@@H](C)CN([C@H](C)CO)C(=O)c2cc(NS(C)(=O)=O)ccc2O1`, for which the result was inactive.

As for `C[C@H]1CN([C@@H](C)CO)C(=O)c2cccc(NC(=O)Nc3ccccc3)c2O[C@@H]1CN(C)S(=O)(=O)c1ccc(F)cc1`, the call was inactive.

As for `OC[C@@]1(O)CO[C@H](OC[C@H]2O[C@@H](OC(CCCCc3ccc(O)cc3)CCc3ccc(O)cc3)[C@H](O[C@H]3OC[C@](O)(CO)[C@H]3O)[C@@H](O)[C@@H]2O)[C@@H]1O` (some centres undefined), the result was inactive.

As to `C[C@@H]1CN([C@@H](C)CO)C(=O)Cc2cc(NC(=O)CCN3CCOCC3)ccc2O[C@@H]1CN(C)C(=O)Nc1cccc2ccccc12`, the result was inactive.

For the compound `Cn1c(SCc2nc3ccccc3c(=O)[nH]2)nnc1-c1cc2ccccc2o1`, the compound was classed as inactive.

For `Cc1nc(SCC(=O)O)[nH]c(=O)c1Oc1ccccc1`, the outcome was inactive.

In the case of `Cc1nc(SCC(N)=O)c(C(N)=O)c(C)c1C`, the outcome was inactive.

Turning to `O=C(O)c1cccc(S(=O)(=O)Nc2ccc(O)cc2Sc2nc3ccccc3s2)c1`, the outcome was inactive.

Consider `CC(=O)Nc1sccc1C(=O)NCc1ccco1`, for which the compound was called inactive.

Turning to `C[C@@H]1CN([C@@H](C)CO)C(=O)Cc2cc(NC(=O)CCN3CCOCC3)ccc2O[C@H]1CN(C)S(=O)(=O)c1ccccc1`, the compound was called inactive.

Regarding `Nc1nnc(SCCN2C(=O)c3ccccc3S2(=O)=O)s1`, the result was inactive.

As for `O=C(Nc1cccc(CCc2ccccn2)c1)c1ccc(Cl)cc1`, the call was inactive.

For the compound `C[C@H](CO)N1C[C@H](C)[C@@H](CN(C)C(=O)Nc2cccc3ccccc23)OCCCC[C@H](C)Oc2ccc(N(C)C)cc2C1=O`, the result was active.

For `O=C1O[C@@H](c2ccccc2)[C@@H](c2ccccc2)N2[C@@H](c3ccccc3OCCO)[C@]3(C(=O)Nc4ccc(C#CC5(O)CCCCCC5)cc43)[C@@H](C(=O)N3CCCCCCC3)[C@H]12`, the compound was classed as inactive.

`C[C@H]1CN([C@@H](C)CO)C(=O)c2cccc(NC(=O)Nc3ccc(C(F)(F)F)cc3)c2O[C@H]1CN(C)C(=O)NC1CCCCC1`: the call was active.

With `COc1cc(O[C@@H]2O[C@H](CO[C@H]3OC[C@](O)(COC(=O)c4ccc(O)c(OC)c4)[C@H]3O)[C@@H](O)[C@H](O)[C@H]2O)ccc1O`, the compound was called inactive.

For `Cc1cc(C)cc(Oc2c(C(F)(F)F)oc3cc(OCC(=O)O)ccc3c2=O)c1`, the compound was classed as active.

Regarding `CC(C)NC(=O)Nc1ccc2c(c1)C(=O)N([C@H](C)CO)C[C@@H](C)[C@@H](CN(C)C(=O)c1ccncc1)OCCCC[C@H](C)O2`, the compound was called inactive.

`CC(C)NC(=O)N(C)C[C@@H]1Oc2ccc(NS(=O)(=O)c3ccccc3)cc2C(=O)N([C@@H](C)CO)C[C@H]1C`: the compound was called inactive.

Take `COc1ccc(S(=O)(=O)N(C)C[C@H]2Oc3c(NC(=O)C4CCOCC4)cccc3C(=O)N([C@@H](C)CO)C[C@@H]2C)cc1`: the call was inactive.

As for `COc1ccc(C[C@H]2COC(=O)[C@@H]2Cc2ccc(O[C@@H]3O[C@H](CO)[C@@H](O)[C@H](O)[C@H]3O)c(OC)c2)cc1OC`, the compound was classed as inactive.

With `Cc1cc(C(=O)Nc2cccc3c2O[C@@H](CN(C)Cc2ccc4c(c2)OCO4)[C@@H](C)CN([C@@H](C)CO)C3=O)n(C)n1`, the outcome was inactive.

For `CC(C)NC(=O)N(C)C[C@H]1OCCCC[C@H](C)Oc2ccc(NC(=O)Nc3ccc4c(c3)OCO4)cc2C(=O)N([C@H](C)CO)C[C@@H]1C`, the outcome was inactive.

`Cc1noc(C)c1S(=O)(=O)Nc1ccc2c(c1)C(=O)N([C@H](C)CO)C[C@@H](C)[C@H](CN(C)C(=O)NC(C)C)OCCCC[C@@H](C)O2`: the result was inactive.

As to `C[C@@H]1CN([C@H](C)CO)C(=O)Cc2cc(NC(=O)CCN3CCOCC3)ccc2O[C@H]1CN(C)C`, the compound was called inactive.

On to `C[C@@H]1CN([C@@H](C)CO)C(=O)c2cc(NC(=O)C3CCCCC3)ccc2O[C@@H](C)CCCCO[C@@H]1CN(C)Cc1ccc(C(=O)O)cc1`, for which the outcome was inactive.

`CNC[C@H]1OCCCC[C@@H](C)Oc2ccc(NC(=O)c3ccccc3)cc2C(=O)N([C@@H](C)CO)C[C@H]1C`: the outcome was inactive.

On to `COC(=O)c1cc(C)sc1NC(=S)Nc1ncn(Cc2ccc(F)cc2Cl)n1`, for which the call was inactive.

As for `CC(C)NC(=O)N(C)C[C@@H]1OCCCC[C@@H](C)Oc2ccc(NC(=O)Nc3ccccc3)cc2C(=O)N([C@H](C)CO)C[C@@H]1C`, the compound was classed as inactive.

As to `CN(C)CCCSc1ccccc1NC(=O)/C=C/c1ccccc1`, the call was inactive.

`C[C@@H]1CN([C@H](C)CO)C(=O)c2cc(N(C)C)ccc2O[C@@H]1CN(C)S(=O)(=O)c1cn(C)cn1`: the outcome was inactive.

`COc1cc(CN2CCN(CCO)CC2)c([N+](=O)[O-])cc1OC`: the outcome was inactive.

Turning to `C[C@@H]1CN([C@@H](C)CO)C(=O)c2cc(NC(=O)C3CCCCC3)ccc2O[C@@H]1CN(C)S(=O)(=O)c1ccc(F)cc1`, the compound was classed as inactive.

With `CCCCCc1ccc(/C=C/C(=O)Nc2ccccc2C(=O)O)cc1`, the call was active.

For `C[C@H]1CN([C@@H](C)CO)C(=O)c2cc(NS(=O)(=O)c3ccccc3)ccc2O[C@@H]1CN(C)C(=O)NC1CCCCC1`, the outcome was inactive.

For the compound `CC(C)NC(=O)N(C)C[C@@H]1OCCCC[C@H](C)Oc2ccc(NC(=O)Nc3ccccc3)cc2C(=O)N([C@H](C)CO)C[C@@H]1C`, the compound was called inactive.

For the compound `Cc1noc(C)c1S(=O)(=O)N(C)C[C@H]1Oc2c(NC(=O)c3cnccn3)cccc2C(=O)N([C@H](C)CO)C[C@H]1C`, the outcome was active.

Consider `COc1ccc(S(=O)(=O)N(C)C[C@@H]2Oc3ncc(C#Cc4ccc(F)cc4)cc3C(=O)N([C@H](C)CO)C[C@@H]2C)cc1`, for which the call was inactive.

Consider `C[C@@H]1CCCCO[C@@H](CN(C)C(=O)Nc2ccccc2)[C@@H](C)CN([C@@H](C)CO)C(=O)c2cc(N(C)C)ccc2O1`, for which the compound was called inactive.

`Cc1ccc(-n2c(SCC(=O)Nc3ccccc3F)nnc2-c2ccccc2)cc1C`: the compound was classed as inactive.

For `Nc1nnc(SCC(=O)Nc2ccc(Cl)cc2O)s1`, the compound was classed as inactive.

On to `C[C@@H]1CN([C@@H](C)CO)C(=O)c2cc(NC(=O)C3CC3)ccc2O[C@H]1CN(C)C`, for which the call was inactive.

For `COc1ccc(C#Cc2ccc3c(c2)[C@]2(C(=O)N3)[C@H](C(=O)N3CCCCCCC3)[C@H]3C(=O)O[C@H](c4ccccc4)[C@H](c4ccccc4)N3[C@@H]2c2ccc(O)cc2)cc1`, the outcome was inactive.

In the case of `COc1ccc2ccccc2c1CNCc1ccccn1`, the compound was classed as active.

For the compound `C[C@H]1CCCCO[C@H](CN(C)C(=O)CCC(F)(F)F)[C@@H](C)CN([C@@H](C)CO)C(=O)c2cc(NC(=O)Nc3ccc4c(c3)OCO4)ccc2O1`, the result was inactive.

As to `CC1=COC(O[C@@H]2O[C@H](CO)[C@@H](O)[C@H](O)[C@H]2O)C2C1CC(O)C2CO` (some centres undefined), the outcome was inactive.

As for `C[C@@H]1CN([C@@H](C)CO)C(=O)c2cc(NC(=O)Nc3cccc4ccccc34)ccc2O[C@@H]1CN(C)Cc1ccc(-c2ccccc2)cc1`, the outcome was inactive.

With `CNC[C@@H]1OCCCC[C@H](C)Oc2ccc(NC(=O)Nc3ccccc3)cc2C(=O)N([C@H](C)CO)C[C@H]1C`, the call was inactive.

As for `C=C(C(=O)O)C1CCC2(C)CCC(=O)C(C)=C2C1` (centres undefined), the outcome was inactive.
